In PubChem BioAssay (NCATS):
Values joined by “and” are separate entries in the source; they are usually repeats but may differ in a detail not shown here. Equal values may be shown once. Inconclusive results are not listed. Active and inactive are the calls of the source. Unless noted, calls come from the whole dose curve; as a rule, active = well fitted curve in the direction sought with a large enough effect; inconclusive = small, poorly fitted or top-dose-only effect, or another doubt; inactive = no such curve, though single readings can be large; an effect the other way counts as inactive or inconclusive.

What was measured:
[1] = qHTS assay for small molecule activators of the nuclear factor-kappa B (NF-kB) signaling pathway (AID 651749; active = well fitted activation curve with a large enough effect in the signal ratio; the % refers to the signal ratio; note: % of control where 0% means no effect); settings: NF-kB-bla ME-180 cells, beta-lactamase FRET ratio, 16 h; hits give high values
Method in brief: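 FRET-based beta-lactamase detection in ME-180 cells reports NF-kB response-element-driven transcription following overnight (16 hr) compound treatment.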

[2] = target: Tumor necrosis factor (Homo sapiens) (UniProt P01375); assay: qHTS assay to identify small molecules that stimulate Tumor Necrosis Factor-alpha (TNF-alpha) secretion (AID 651757; active = well fitted curve in the direction sought with a large enough effect in the signal ratio; the % refers to the signal ratio; note: 0% is about no effect); settings: Human cells, HTRF 665/615 ratio; series mostly up to 92.2 µM
Tumor necrosis factor (Homo sapiens), sequence (P01375 whole entry, looked up): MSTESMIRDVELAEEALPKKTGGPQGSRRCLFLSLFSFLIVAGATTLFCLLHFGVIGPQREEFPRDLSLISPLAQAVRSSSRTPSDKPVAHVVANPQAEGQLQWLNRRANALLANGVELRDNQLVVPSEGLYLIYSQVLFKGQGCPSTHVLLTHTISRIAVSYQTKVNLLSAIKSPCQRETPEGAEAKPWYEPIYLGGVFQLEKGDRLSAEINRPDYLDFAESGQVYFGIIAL
Method in brief: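 THP-1 cells, 3000/well; compound 17 hrs, 37 C; add cryptate/XL665 anti-TNF-alpha antibody pair; 3 hr RT; TR-FRET (HTRF) read of secreted TNF-alpha. Quantitative HTS format.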

[3] = qHTS assay to identify small molecules that stimulate interleukin-8 (IL-8) secretion (AID 651758; active = well fitted activation curve with a large enough effect in the signal ratio; the % refers to the signal ratio; note: 0% is about no effect); settings: HTRF ratio (665/615); series mostly up to 92.2 µM
Method in brief: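 Secreted IL-8 measured homogeneously by TR-FRET (two labelled anti-IL-8 antibodies, 1-3 h at room temperature) after a 16 h, 37 C compound treatment of THP-1 cells at 2000 cells/well.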

[4] = qHTS assay for environmental chemicals that activate the Aryl hydrocarbon Receptor (AhR) signaling pathway (AID 651777); settings: 1A2-DRE human hepatoma cells, luciferase, 24 h; activation: hits give high values; note: % of control where 0% means no effect; nearly all actives have a fitted effect of over 15% in size
Method in brief: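 Concentration–response screening used 1,200 1A2-DRE cells per well, 24 hr compound exposure (37 C, 5% CO2), and One-Glo luminescence as the AhR-driven CYP1A2 reporter signal.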

[5] = target: Peroxisome proliferator-activated receptor alpha (Homo sapiens) (UniProt Q07869); assay: qHTS assay for small molecule agonists of the peroxisome proliferator-activated receptor alpha (PPARalpha) signaling pathway (AID 651778); settings: PathHunter PPARalpha complementation, chemiluminescence, 6 h; max response: hits give high values; note: % of control where 0% means no effect
Peroxisome proliferator-activated receptor alpha (Homo sapiens), sequence (Q07869 whole entry, looked up): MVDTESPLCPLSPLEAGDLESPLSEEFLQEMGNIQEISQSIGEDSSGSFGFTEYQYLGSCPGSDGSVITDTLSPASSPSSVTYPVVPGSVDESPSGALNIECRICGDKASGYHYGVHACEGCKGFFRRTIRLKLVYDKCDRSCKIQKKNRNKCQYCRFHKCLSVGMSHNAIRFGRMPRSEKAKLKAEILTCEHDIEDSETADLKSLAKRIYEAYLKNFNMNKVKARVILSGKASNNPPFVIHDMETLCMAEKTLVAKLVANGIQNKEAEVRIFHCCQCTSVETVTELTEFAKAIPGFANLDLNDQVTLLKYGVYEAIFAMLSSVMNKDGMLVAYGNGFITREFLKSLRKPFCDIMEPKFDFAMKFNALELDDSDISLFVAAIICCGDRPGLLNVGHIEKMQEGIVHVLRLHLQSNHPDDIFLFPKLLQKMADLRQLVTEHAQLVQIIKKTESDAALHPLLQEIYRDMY
Method in brief: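 Chemiluminescence from complemented enzyme reported PPARalpha activation in cells after 6 hr of compound treatment at 37 C. The detection reagent was incubated for 60 min at room temperature, and compounds were scored as agonists.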

[6] = target: Nuclear receptor ROR-gamma (Homo sapiens) (UniProt P51449); assay: qHTS assay for small molecule antagonists of the retinoid-related orphan receptor gamma (ROR-gamma) signaling pathway (AID 651802); settings: ROR-gamma antagonist cell reporter assay; series mostly up to 92.2 µM; note: nearly all actives have a fitted effect of over 60% in size; note: potency is the fitted concentration of half-maximal effect
Nuclear receptor ROR-gamma (Homo sapiens), sequence (P51449 whole entry, looked up): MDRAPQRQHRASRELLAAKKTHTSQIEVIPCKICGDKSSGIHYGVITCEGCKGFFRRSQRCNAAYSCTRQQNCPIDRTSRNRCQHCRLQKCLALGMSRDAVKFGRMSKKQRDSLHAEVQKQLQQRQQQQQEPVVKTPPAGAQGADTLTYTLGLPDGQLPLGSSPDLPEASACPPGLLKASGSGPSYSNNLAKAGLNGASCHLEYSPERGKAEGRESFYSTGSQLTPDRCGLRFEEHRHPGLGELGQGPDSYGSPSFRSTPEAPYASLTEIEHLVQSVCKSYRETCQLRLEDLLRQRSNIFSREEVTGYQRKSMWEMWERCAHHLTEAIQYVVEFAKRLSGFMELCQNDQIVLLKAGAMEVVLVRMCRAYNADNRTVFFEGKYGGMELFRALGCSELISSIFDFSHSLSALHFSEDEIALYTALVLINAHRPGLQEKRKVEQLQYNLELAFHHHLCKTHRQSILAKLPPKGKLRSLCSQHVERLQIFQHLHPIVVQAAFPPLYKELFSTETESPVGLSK
Method in brief: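 Luciferase read-out: ONE-Glo luminescence after 30 min at room temperature, following 16hr doxycycline induction at 37C, 5% CO2 of CHO cells with TET-inducible ROR and RORE-LUC reporter; decreased luminescence = reduced reporter activity.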

[7] = qHTS assay for small molecule agonists of the antioxidant response element (ARE) signaling pathway measured by Nrf2-dependant transcriptional activity (AID 720636; active = well fitted curve in the direction sought with a large enough effect in the repeat runs; an effect the other way counts as inactive or inconclusive;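 note: HepG2 cells with an ARE-driven luciferase reporter; % of control where 0% means no effect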); settings: ARE-luc HepG2, Nrf2 luciferase reporter, 16 h; series mostly up to 92.4 µM
Method in brief: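 Attachment 6 hr at 37 C, then compound versus DMSO vehicle for 16 hr in ARE-luc HepG2 cells (1% dialyzed FBS); luminescence recorded 30 min after ONE-Glo addition at room temperature.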

[8] = qHTS assay for small molecule antagonists of the retinoid-related orphan receptor gamma (ROR-gamma) signaling pathway - cell viability counter screen (AID 720652; active = well fitted curve in the direction sought with a large enough effect in the repeat runs; an effect the other way counts as inactive or inconclusive;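 note: compound exposure lasted 16 hr before ATP read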; note: potency is the fitted concentration of half-maximal effect); settings: RORgamma reporter cell line viability counter screen; series mostly up to 92.2 µM
Method in brief: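 CHO RORE-LUC/TET-ROR line, 1,000 cells/well, 37 C 5% CO2 5 hr; cpd or DMSO + doxycycline induction, 16 hr. CellTiter-Glo, 30 min RT, luminescence = ATP content.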

[9] = qHTS assay for small molecule agonists of the antioxidant response element (ARE) signaling pathway measured by Nrf2-dependant transcriptional activity - cell viability counter screen (AID 720653; active = well fitted curve in the direction sought with a large enough effect in the repeat runs; an effect the other way counts as inactive or inconclusive; note: % is set by controls: 0 for no effect and ±100 for the full control effect); settings: ARE-bla HepG2 viability, CellTiter-Glo ATP luminescence, 16 h; max response: hits give low values
Method in brief: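 Cytotoxicity counter screen: intracellular ATP quantified by CellTiter-Glo luminescence in the same ARE-bla HepG2 plates, after 16 h compound exposure and a 2 h beta-lactamase substrate step.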

[10] = qHTS assay for small molecule disruptors of the mitochondrial membrane potential - 1 hr assay (AID 651754; calls by dose curve; note: potency is the fitted concentration of half-maximal effect; nearly all actives have a fitted effect of over 35% in size); settings: series mostly up to 92.2 µM
Method in brief: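 Read-out: dye fluorescence at 490 nm ex/535 nm em (monomers) and 540 nm ex/590 nm em (aggregates) in HepG2 cells. Compound exposure 1 hr at 37C, followed by 30 min dye loading.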

[11] = qHTS Assay for Identifying Gametocytocidal Compounds (AID 743244); note: potency is the fitted concentration of half-maximal effect;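 for max response: % is set by controls: 0 for no effect and ±100 for the full control effect; actives lower the fluorescent signal which means gametocytes are killed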; settings: P. falciparum 3D7 stage III-V gametocytes, alamarBlue, 72 h; max response: hits give low values
Method in brief: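 Compounds are pinned into medium, gametocytes (stage III–V, 3D7, 20,000 cells/well) added, and plates held 72 h at 37 °C in 5% CO2. AlamarBlue follows for 24 h before fluorescence reading.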

[12] = target: Tyrosine-protein kinase Yes (Homo sapiens) (UniProt P07947); assay: qHTS for small molecule inhibitors of Yes1 kinase: Primary Screen (AID 686947); settings: Yes1 kinase biochemical qHTS inhibition; series mostly up to 76.9 µM; note: nearly all actives have a fitted effect of over 60% in size; note: potency is the fitted concentration of half-maximal effect
Tyrosine-protein kinase Yes (Homo sapiens), sequence (P07947 whole entry, looked up): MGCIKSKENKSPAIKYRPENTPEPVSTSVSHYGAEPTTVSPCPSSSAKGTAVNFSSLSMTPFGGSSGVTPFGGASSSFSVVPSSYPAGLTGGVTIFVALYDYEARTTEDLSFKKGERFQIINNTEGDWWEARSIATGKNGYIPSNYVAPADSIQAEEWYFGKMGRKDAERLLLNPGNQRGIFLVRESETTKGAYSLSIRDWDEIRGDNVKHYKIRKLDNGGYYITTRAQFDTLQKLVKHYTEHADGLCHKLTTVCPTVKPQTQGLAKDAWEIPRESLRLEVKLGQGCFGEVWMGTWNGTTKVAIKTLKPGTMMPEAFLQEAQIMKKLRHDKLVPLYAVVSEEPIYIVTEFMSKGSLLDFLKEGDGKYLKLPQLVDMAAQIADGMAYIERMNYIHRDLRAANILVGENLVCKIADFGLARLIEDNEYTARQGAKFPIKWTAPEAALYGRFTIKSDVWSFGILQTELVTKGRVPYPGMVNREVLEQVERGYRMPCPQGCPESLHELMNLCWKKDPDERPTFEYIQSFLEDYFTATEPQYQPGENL
Method in brief: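 In this qHTS format, inhibition is expressed relative to DMSO controls with enzyme (maximum) and without enzyme (minimum). The 60 min room-temperature reaction uses 0.1 mM ATP, with ADP detected by luminescence.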

[13] = qHTS for small molecule inhibitors of Yes1 kinase: Counter Assay (AID 686950); settings: series mostly up to 76.9 µM;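 note: no kinase present so only ADP-Glo detection of a fixed ADP amount is tested; luminescence from ADP-Glo reporting ADP in a fixed ATP and ADP mixture; 0% = DMSO wells with ATP plus ADP and -100% = ATP-only wells without ADP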
Method in brief: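 ADP-Glo luminescence read after a 60 min room-temperature incubation of compound with an ATP/ADP mix (0.08 mM/0.02 mM) and no kinase, following a 20 min compound preincubation. Signal scaled between ATP+ADP (max) and 0.1 mM ATP-only (min) wells; Tris pH 7.5, Mg2+, DTT.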

c1cc2ccc3cccc4ccc(c1)c2c34
inactive: activation [1] -0.548% and 0.897% | outcome [2] | outcome [3] | activation [4] -0.0456% and 4.28% | max response [5] -3.14% and -4.98% | Potency [6] | Potency [7] | Potency [8] | max response [9] -6.01% and -15.3%

ClC1=C(Cl)[C@]2(Cl)[C@@H]3[C@@H]4C[C@@H]([C@H]5O[C@@H]45)[C@@H]3[C@@]1(Cl)C2(Cl)Cl
inactive: activation [1] 5.88% | activation [4] -1.01% | max response [5] 12.3% | max response [9] -16.9%

COc1ccc(C(c2ccc(OC)cc2)C(Cl)(Cl)Cl)cc1
active: Potency [10] 23.7 µM and 37.6 µM | Potency [6] 26.6 µM | Potency [8] 66.8 µM and 42.2 µM
inactive: activation [1] 1.06% and 0.442% and 3.56% | outcome [2] | outcome [3] | activation [4] 1.39% and 11.4% and 6.25% | max response [5] 12.2% and 6.03% and 0.144% | max response [9] 5.23% and -7.02% and -11.5% | max response [11] -11%

C1=CCOCc2cc(ccc2OCCN2CCCC2)Nc2nccc(n2)-c2cccc(c2)OCC1
active: Potency [12] 0.0434 µM

CCCCCCCCc1ccc(O)cc1
inactive: outcome [2] | activation [4] 1.65% and 1.55% | max response [5] 18.3% and 5.8% | Potency [6] | max response [9] -0.124% and 0.446% | max response [11] -6.88%

Brc1ccccc1-c1ccccc1
inactive: Potency [6]

Cc1c(C(=O)Nc2cccc(C(F)(F)F)c2)cc(-c2ccccc2)n1CCCN1CCOCC1
inactive: Potency [12] | outcome [13] | max response [11] 12.4%

O=S(=O)(c1ccc(Cl)cc1)c1ccc(Cl)cc1
inactive: outcome [2] | outcome [3] | activation [4] -0.947% and -1.11% and 1.55% | max response [5] 2.6% and -3.68% and -3.44% | Potency [6] | Potency [8] | max response [9] -11% and -26.7% and -18.8% | max response [11] -16%

C=CCON=C(C[C@H]1O[C@@H]2O[C@]3(C)CC[C@@H]4[C@H](C)CC[C@@H]([C@H]1C)[C@@]24OO3)[C@H]1O[C@@H]2O[C@]3(C)CC[C@H]4[C@H](C)CC[C@@H]([C@@H]1C)[C@@]24OO3
inactive: outcome [13]
active: Potency [12] 6.88 µM | Potency [11] 0.0083 µM

CC(C)(O)C(=O)Nc1ccc([N+](=O)[O-])c(C(F)(F)F)c1
active: Potency [10] 29.8 µM
inactive: activation [4] -1.15% | max response [5] -1.76% | Potency [8] | max response [9] -5.91%

CO/C=C(/C(=O)OC)c1ccccc1Oc1cc(Oc2ccccc2C#N)ncn1
inactive: activation [4] 1.61% | max response [11] 18.4%
